# Measured values published in PubChem BioAssay AID493185 (National Center for Advancing Translational Sciences (NCATS), 2011).
# Calls of active or inactive are those of the source. A call without a number means that no potency is given here. Calls come from the whole dose curve; as a rule, active = well fitted activation curve with a large enough effect; inconclusive = small, poorly fitted or top-dose-only effect; inactive = no such curve, though single readings can be large or run the other way.
# Assay: Counterscreen for Identifying a Potential Treatment of Ataxia-Telangiectasia: Hit Validation
# Conditions: cell-free AlphaLISA/AlphaScreen artifact counterscreen, PBS only, no cells; series mostly up to 76.9 µM
# Text: NIH Chemical Genomics Center [NCGC]
# NIH Molecular Libraries Probe Centers Network [MLPCN]
# Assay Submitter (PI): Wei Zheng and Yosef Shiloh
# Ataxia-telangiectasia (A-T) is a devastating and progressive disease for which, there is no cure. Although A-T is a multisystem disease, it is stereotyped characterized by its neurological symptoms such as truncal ataxia, due to cerebellar cortical degeneration of the Purkinje and granule cells. Other symptoms of A-T are telangiectasias (dilated blood vessels), primary immunodeficiency, marked sensitivity to ionizing radiation (IR), chromosomal instability and predisposition to cancer.
# The underlying genetic cause of A-T is null mutations in the ATM (A-T mutated) gene. ATM is a nuclear serine/threonine kinase that functions as a master regulator of the cellular responses to double strand breaks (DSBs) in the DNA. Upon activation by DSBs, ATM phosphorylates a plethora of downstream targets, including KAP-1 on […]. KAP-1 phosphorylation occurs shortly in response to DSBs and mediates global chromatin relaxation, which facilitates DSB repair. To screen for small molecules that will compensate for the loss of ATM in cells derived from A-T patients, we monitored KAP-1 phosphorylation as a readout for ATM-like activity using an AlphaLISA assay.
# 3. Library compounds, 23 nl, 76.7 - 0.61uM dilution series final concentration
# 4. Incubation, 60 min, 37C, 5% CO2, 95% humidity
# 6. Incubation, 30 min, 37C, 5% CO2, 95% humidity
# 7. Reagent, 1 ul, Premixed detection reagents and lysis buffer
# 8. Reagent, 1 ul, 0.6% Antifoam A
# 9. Incubation, 6 hr, 25C, 95% humidity
# 10. Readout, EnVision, EnVision plate reader. AlphaScreen 1536-well protocol
# PBS was dispensed into medium-binding white solid-bottom tissue culture treated Kalypsys plates with a Multidrop dispenser. Detection reagent and lysis buffer was 3.75nM Rab-a-pKAP1 antibody bound to 75 ng/ul AlphaScreen SA donor bead, 3.75 nM Biot-M-a-KAP1 antibody bound to AlphaLISA protein A acceptor bead, 0.5x protease inhibitor cocktail and 0.25x PerkinElmer lysis buffer. EnVision protocol for 1536-well AlphaScreen read (30ms excitation, 100ms read), about 10 min/plate. This assay is similar to the primary screen but is without cells. It aims to identify artifacts of the assay platform and unspecific hits.
# Potency is the fitted concentration of half-maximal effect.
row,Structure (SMILES),Potency
1,CCCCn1c(O)c(C(=O)/C=C/c2c[nH]c3ccccc23)c(=O)[nH]c1=O,inactive
2,COC(=O)C1=C(c2ccc(OCc3ccccc3)cc2)C[C@@H]2CC[C@H]1N2C(=O)NCc1cccc(C(F)(F)F)c1,inactive
3,O=C(c1cccnc1)C1CCCN(Cc2nc(-c3cnccn3)no2)C1 (stereo not given),inactive
4,CN1CCN(c2ccc([N+](=O)[O-])c3no[n+]([O-])c23)CC1,inactive
5,CCN(CC)S(=O)(=O)c1ccc(C(=O)NC2CN3CCC2CC3)cc1 (stereo not given),inactive
6,O=C1Nc2ccccc2C1Cc1nc2ccccc2c(=O)n1-c1ccccc1 (stereo not given),inactive
7,CC1(C)C[C@H]2C=C(C=O)[C@]3(C=O)C[C@]3(C)[C@H]2C1,inactive
8,CCc1ccc(N2C(=O)NC(=O)/C(=C\C=C\c3ccco3)C2=O)cc1,inactive
9,CCCCC(=O)N/N=C/c1c(O)n(CCC2=CCCCC2)c(=O)[nH]c1=O,inactive
10,Cc1cc(O)c2c(c1)C(=O)C13C(=C2O)C(=O)[C@H]2[C@@H](O)[C@@H]1[C@H]1[C@H](O)[C@@H]3C(=O)C3=C(O)c4c(O)cc(C)cc4C(=O)C312 (stereo not given in full),7.33 µM (active)
11,CC(C)c1ccc(-n2c(O)c(C=NC(CCS(C)=O)C(=O)O)c(=O)[nH]c2=S)cc1 (stereo not given),inactive
12,Cc1ccc(C)c(NP(=O)(Oc2ccccc2)Oc2ccccc2)c1,inactive
13,CCN1C(=O)N(CC)C(=O)C2(Cc3ccccc3N3CCN(c4ccccc4)CC32)C1=O (stereo not given),inactive
14,CCN(CC)S(=O)(=O)c1cccc(N=Nc2c(O)n(CC)c(=S)n(CC)c2=O)c1,inactive
15,Cc1nc2ccccc2c(=O)n1-c1ccc(F)cc1F,inactive
16,C/C=C/c1ccc2c(c1)OCO2,inactive
17,Cc1ccc(-n2c(O)c(C=NCC3CCCO3)c(=O)[nH]c2=O)c(C)c1 (stereo not given),inactive
18,CC(=O)OC1CC[C@]2(C#N)[C@H]3CC[C@]4(C)[C@H](C5C=CC(=O)O5)CCC4(O)C3CCC2(O)C1 (stereo not given in full),inactive
19,CN1CCCC(C(O)(c2ccccc2)c2ccccc2)C1 (stereo not given),inactive
20,Cc1cccc(N2C(=O)NC(=O)/C(=C\C=C\c3ccco3)C2=O)c1,inactive
